According to PubChem BioAssay (NCI):
This is part of a sample that, as a whole, favours compounds with a hit. Of some 79,000 tested, about 15% had one in any assay. Rule as the data show it: active = growth inhibition above about 70%; inactive = the rest.

Experiments:
[1] = NCI Yeast Anticancer Drug Screen. Data for the rad50 strain (AID 155);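 also: 0% = growth of vehicle-only cultures of the same strain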; conditions: S. cerevisiae rad50 strain growth inhibition; at 50.0 µM; hits give high values
Method in brief: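 Inhibition values express reduced yeast growth in compound-treated cultures relative to vehicle-treated controls.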

[2] = NCI Yeast Anticancer Drug Screen. Data for the mec2-1 strain (AID 157); conditions: S. cerevisiae mec2-1 strain, at 50.0 µM, hits give high values
Method in brief: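 Test agents were screened against the mec2-1 yeast strain, with defined DNA repair or cell cycle alteration. Growth was scored as inhibition against vehicle-only controls.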

[3] = NCI Yeast Anticancer Drug Screen. Data for the sgs1 mgt1 strain (AID 161);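 also: 0% = growth of cultures given vehicle only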; conditions: S. cerevisiae sgs1 mgt1 strain, at 50.0 µM, hits give high values
Method in brief: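 Genetically altered yeast, compound exposure, growth inhibition relative to vehicle.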

[4] = NCI Yeast Anticancer Drug Screen. Data for the cln2 rad14 strain (AID 165);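 also: 0% = growth equal to vehicle treated cultures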; conditions: S. cerevisiae cln2 rad14 strain, at 50.0 µM, hits give high values
Method in brief: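 Growth of compound-exposed yeast (cln2 rad14 genotype) measured and expressed as inhibition relative to vehicle.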

[5] = NCI Yeast Anticancer Drug Screen. Data for the bub3 strain (AID 167); conditions: S. cerevisiae bub3 mutant strain, at 50.0 µM, hits give high values
Method in brief: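 Steps: expose the mutant yeast strain to compound; grow alongside vehicle-treated cultures; measure growth; express inhibition against the vehicle cultures.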

[6] = NCI Yeast Anticancer Drug Screen. Data for the mlh1 rad18 strain (AID 175); conditions: S. cerevisiae mlh1 rad18 strain growth inhibition; at 50.0 µM; hits give high values
Method in brief: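 In this whole-cell yeast screen, a strain with altered DNA damage repair is challenged with compound, and its growth is measured against matched vehicle-treated controls.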

Measured: growth inhibition

CC(O)C1C(C(=O)O)C2C(C)OC(=O)C12 (centres undefined)
inactive: [1] -0.6% | [2] -3.4% | [3] -0.8% | [4] 52.5% | [5] 2.45% | [6] 15.5%

O=C(c1ccccc1)C12CCCC(CC1)C2 (centres undefined)
inactive: [1] 0.15% | [2] -19.9% | [3] -2.2% | [4] -37.5% | [5] -9.6% | [6] 0.65%

Cc1c(Cl)cccc1NC(=O)Sc1ccc(C(C)(C)C)cc1
inactive: [1] 21.1% | [2] 11.4% | [3] 12.5% | [4] 19.1% | [5] 11.4% | [6] 15.5%

CCCCCCC(=O)C(N)Cc1ccccc1 (centres undefined)
inactive: [1] 0.45% | [2] -27.1% | [3] 3.7% | [4] 8.2% | [5] -1.1% | [6] 20%

O=C1C(Cl)C(c2ccc(O)cc2)N1n1cnc2ccccc2c1=O (centres undefined)
inactive: [1] 56.6% | [2] 37.9% | [3] 59.4% | [4] 31.9% | [5] 32.8% | [6] 36.6%

CCCCCCC(=O)c1ccc2ccccc2c1O
inactive: [1] 1.6% | [2] -14.8% | [3] 0.55% | [4] -23.9% | [5] 8.8% | [6] -2.55%

CC(=O)OCCN(C)C
inactive: [1] 3.4% | [2] -1.85% | [3] -16% | [4] 8.5% | [5] -19.4% | [6] -10.4%

Cn1c2ccccc2c2nnc(N/N=C/c3cccs3)nc21
inactive: [1] -15.6% | [2] -9.2% | [3] -9.6% | [4] -32.2% | [5] -10.6% | [6] 10.7%

CCN(CC)CCNc1ccc(C)c2sc3ccc(N)cc3c(=O)c12
inactive: [1] 30.3% | [2] 18.1% | [3] 8.9% | [4] 28.3% | [5] -0.35% | [6] 19.8%

COc1cc2c(c(OC)c1OC)CCCC2=O
inactive: [1] 0.2% | [2] -10.4% | [3] -4.5% | [4] -130% | [5] -4.7% | [6] -4.9%

CCN(CC)CCNc1ccc(N)c2sc3ccccc3c(=O)c12
inactive: [1] 8.45% | [2] 3.8% | [3] -18.7% | [4] -8.25% | [5] -37.6% | [6] -29.1%

COc1ccc(Cc2cn(C)cc(Cc3ccc(OC)cc3)c2=O)cc1
inactive: [1] 4.7% | [2] 0.8% | [3] 7.15% | [4] -7.45% | [5] -1.2% | [6] -4.45%

O=C(SCc1oc2ccccc2c1O)c1ccccc1
inactive: [1] 12.8% | [2] 13.7% | [3] 16.5% | [4] -3.75% | [5] -7.3% | [6] 13.3%

O=c1[nH]nc(S(=O)(=O)c2ccccc2)c(=O)[nH]1
inactive: [1] 13.2% | [2] -6.45% | [3] -1.7% | [4] -10.6% | [5] 9.3% | [6] -3.2%

Cc1ccccc1NC(=O)c1ccccc1Cl
inactive: [1] -19.3% | [2] -18.6% | [3] -6.9% | [4] -31.8% | [5] -19.1% | [6] -25.6%

CC(=O)OC1Cc2ccccc2C1OC(C)=O (centres undefined)
inactive: [1] -1.9% | [2] 9.4% | [3] -8.8% | [4] -9.8% | [5] -19.4% | [6] 7.1%

COC1OC(CO)C(O)C(NC(=O)[C@H](Cc2ccccc2)NC(=O)OCc2ccccc2)C1O (some centres undefined)
inactive: [1] 16.6% | [2] 0.75% | [3] 0.95% | [4] 8.65% | [5] 0.45% | [6] 14%

CN=NN(C)C(=O)NC
inactive: [1] -11.9% | [2] 0.7% | [3] 10.1% | [4] -13% | [5] -25% | [6] 30.4%

CCN(CC)c1ccc(/C=N/NC(=O)NN)cc1
inactive: [1] 4.35% | [2] -20.9% | [3] -15.4% | [4] -13.1% | [5] -7.95% | [6] -5.3%

Cc1ccc(C(C)C)cc1OCCOCCCl
inactive: [1] -2.25% | [2] 12.8% | [3] -4.85% | [4] -148% | [5] -1% | [6] 10.8%

N#C/C(C(=O)Nc1ccccc1)=C(/N)N1CCCC1
inactive: [1] 18.4% | [2] -15.7% | [3] 1.85% | [4] -5.65% | [5] -14.3% | [6] 25.6%

CC1N(N2C(=O)CS(=O)(=O)C2C)C(=O)CS1(=O)=O (centres undefined)
inactive: [1] 11.2% | [2] -3.95% | [3] 25.3% | [4] 15.1% | [5] 1.35% | [6] 37%

COC(=O)C1CCCCC1C(=O)OC (centres undefined)
inactive: [1] -11.1% | [2] -14% | [3] 0.85% | [4] -16.6% | [5] -5.3% | [6] 6%

CC1=NN(C(=O)c2cccnc2)C(=O)C1N=Nc1ccc(S(=O)(=O)N=C(N)N)cc1 (centres undefined)
inactive: [1] 4.8% | [2] -14.6% | [3] -12.4% | [4] -6.5% | [5] 0% | [6] -21.9%

CC1(C)OC2OC(C3CC3)C(O)C2O1 (centres undefined)
inactive: [1] -4.1% | [2] 4.75% | [3] 3% | [4] -36.1% | [5] 11.9% | [6] -1.85%

COc1c(NC(=O)c2ccc(C(=O)Nc3cccc([N+](=O)[O-])c3OC)cc2)cccc1[N+](=O)[O-]
inactive: [1] 22.3% | [2] -6.1% | [3] -9% | [4] -20.6% | [5] -2.2% | [6] -1.3%

Cc1cc([N+](=O)[O-])ccc1NC(=O)OC(C)C
inactive: [1] -12.6% | [2] -30.2% | [3] 3.05% | [4] 8.8% | [5] 1.35% | [6] -9.35%

O=C(CCCCC(=O)NC1c2ccccc2Oc2ccccc21)NC1c2ccccc2Oc2ccccc21
inactive: [1] 35.2% | [2] 12.1% | [3] 31% | [4] 32% | [5] 9.25% | [6] 31.4%

O=C1CCCC1CN1CCCCC1 (centres undefined)
inactive: [1] 3.25% | [2] -31.8% | [3] -13.7% | [4] 8.5% | [5] 22.1% | [6] -7.25%

CCOC(=O)N1c2ccccc2OC1C#N (centres undefined)
inactive: [1] -17.3% | [2] 1.3% | [3] -4.4% | [4] -33.1% | [5] 51.3% | [6] 13.5%

CCOC(=O)Cc1ccc2c(c1)sc1nc(-c3ccc(OC)cc3)cn12
inactive: [1] 38.8% | [2] 19.5% | [3] 21.2% | [4] 32.3% | [5] 31.1% | [6] 18.6%

O=C(O)c1ccncc1
inactive: [1] 12.2% | [2] -9.65% | [3] 8.1% | [4] 46.9% | [5] -2.9% | [6] 17.9%

Cc1ccc(F)cc1S(N)(=O)=O
inactive: [1] -19.4% | [2] -9.65% | [3] -16.6% | [4] -14.4% | [5] 12.3% | [6] -7.8%

Cn1c(=O)c2nc3sc4c(n3c2n(C)c1=O)C(=O)c1ccccc1C4=O
inactive: [1] -17% | [2] 21.4% | [3] 11.2% | [4] -11.2% | [5] -11% | [6] 25.4%

CC1(C(Cl)Cl)C=CC(=O)c2ccccc21 (centres undefined)
inactive: [1] 37% | [2] 35.6% | [3] 21.4% | [4] 15.3% | [5] 12.3% | [6] 4.9%

COc1cccc(-c2cc(=O)c3cccc(CC(=O)O)c3o2)c1
inactive: [1] 5.9% | [2] -4.9% | [3] -11.6% | [4] 2.85% | [5] -2.35% | [6] -30.9%

N#C/C(=C\c1c(Cl)cccc1Cl)c1nc(-c2ccc(Cl)cc2)cs1
inactive: [1] -32.4% | [2] -40.6% | [3] -25.5% | [4] -23.6% | [5] -17.4% | [6] -32.9%

COc1ccc(NC(=O)NCc2cccc(Cl)c2)cc1
inactive: [1] 2.6% | [2] 35.4% | [3] 32% | [4] -8.4% | [5] -9.15% | [6] 44.1%

COc1cccc(C(=O)c2ccncc2)c1OC
inactive: [1] -10.2% | [2] -4.65% | [3] -5.6% | [4] 4.4% | [5] 1.1% | [6] -4.85%
